High-throughput results as filed in PubChem BioAssay.
Bfl-1 A1 inh: inhibitors of the anti-apoptotic protein A1, read as caspase activation; caspase activation, % (test concentration not listed); MEF A1-2A-BIM cells, Caspase-Glo 3/7 luminescence, 3 h; percent of clofoctol response, vehicle zero; 330,000 compounds, 0.066% hits;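 active means over half of replicate activation scores above 10%, or exactly half above 10 with the replicate mean above 10; inconclusive means replicate mean below 10 yet half the replicates above 10; inactive means over half of replicates below 10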
Mdm2-MdmX inh: inhibitors of human Mdm2/MdmX interaction | SaOS-2 split-luciferase Mdm2/MdmX complementation, luminescence | O15151+Q00987 | 330,000 compounds, 3% hits | inhibition, % at 8 µM | AID 485346;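 active means inhibition of at least 50% at 8 µM in the primary screen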
Target sequence (O15151 whole entry, looked up): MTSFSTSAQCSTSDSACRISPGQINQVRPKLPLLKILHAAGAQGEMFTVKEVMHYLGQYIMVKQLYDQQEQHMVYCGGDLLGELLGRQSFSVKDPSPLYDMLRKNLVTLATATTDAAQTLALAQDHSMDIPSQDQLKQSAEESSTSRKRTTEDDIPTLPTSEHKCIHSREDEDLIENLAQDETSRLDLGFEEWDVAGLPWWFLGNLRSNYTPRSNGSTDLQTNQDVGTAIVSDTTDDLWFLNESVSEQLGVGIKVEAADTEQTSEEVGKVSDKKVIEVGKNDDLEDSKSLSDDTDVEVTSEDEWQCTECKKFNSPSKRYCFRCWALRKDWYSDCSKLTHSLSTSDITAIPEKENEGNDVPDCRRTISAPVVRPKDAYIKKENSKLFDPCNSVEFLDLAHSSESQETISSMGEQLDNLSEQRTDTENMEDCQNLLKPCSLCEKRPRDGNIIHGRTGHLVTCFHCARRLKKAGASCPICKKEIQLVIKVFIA
Target sequence (Q00987 whole entry, looked up): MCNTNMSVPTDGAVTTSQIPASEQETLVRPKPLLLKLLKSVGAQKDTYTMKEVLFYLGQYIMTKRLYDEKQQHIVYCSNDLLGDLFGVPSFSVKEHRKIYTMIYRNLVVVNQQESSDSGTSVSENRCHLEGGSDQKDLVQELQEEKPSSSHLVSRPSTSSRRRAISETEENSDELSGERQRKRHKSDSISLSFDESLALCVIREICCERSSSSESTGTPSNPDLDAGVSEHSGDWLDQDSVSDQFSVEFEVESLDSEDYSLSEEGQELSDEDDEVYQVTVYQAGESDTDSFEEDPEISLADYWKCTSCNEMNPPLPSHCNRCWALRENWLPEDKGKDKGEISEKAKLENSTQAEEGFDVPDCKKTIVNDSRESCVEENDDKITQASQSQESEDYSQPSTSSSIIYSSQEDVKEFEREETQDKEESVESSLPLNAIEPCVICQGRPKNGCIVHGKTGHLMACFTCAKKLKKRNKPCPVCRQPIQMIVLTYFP
Beta cell apopt: beta cell apoptosis inhibition; INS-1E cytokine-induced death, ATP luminescence, 48 h; percent of positive-control rescue, neutral wells zero; protection from apoptosis, % (test concentration not listed); 300,000 compounds, 0.8% hits;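 active means Every replicate reaches about 75%, or at least half do and their mean reaches it too, limit read from the data; inconclusive means At least half of replicates reach the limit but their mean does not; inactive means Under half of replicates reach the limit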;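 further: 0% = cytokine-treated negative control wells and 100% = positive control rescue; higher means more ATP so stronger rescue from cytokine killing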
NTR1 ag: NTR1 (human) agonism. NTR1-U2OS beta-arrestin-GFP spot imaging, agonist mode. activation, % at 20 µM. 330,000 compounds, 0.17% hits;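 active means activation at or above 40% of the spot to cytoplasm intensity ratio, with at least 20 cells analyzed; inconclusive means wells under 20 cells, flagged as cytotoxic or low count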;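 further: 0% = DMSO without peptide and 100% = 100 nM NTR1 peptide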
Jurkat NFkB inh: lowers PMA/ionomycin-induced NF-kB signal in Jurkat cells | PMA/ionomycin-induced NF-kB luciferase reporter, luminescence | inhibition, % at 4 µM | 330,000 compounds, 0.53% hits; in the data active means inhibition above about 50%
697 NFkB inh: inhibitors of the PMA/ionomycin-induced NF-kB reporter in 697 B cells. 697 B-cell NF-kB luciferase reporter, 16 h. inhibition, % at 4 µM. 330,000 compounds, 0.33% hits. AID 435022; in the data active means inhibition above about 35%
Mdm2-MdmX conf: confirmation of human Mdm2/MdmX interaction inhibitors | shares compounds with Mdm2-MdmX inh | Mdm2-MdmX binding, luminescent assay | inhibition, % at 8 µM | 10,000 compounds, 55% hits | AID 489028; in the data active means inhibition above about 40%
FLuc counter: counter-screen for Mdm2/MdmX inhibitors: full-length luciferase; shares compounds with Mdm2-MdmX inh; 6,200 compounds, 77% hits; inhibition, % at 8 µM; SaOS-2 full-length luciferase counterscreen, luminescence;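 active means mean inhibition at 8 µM reaching about 37%, which flags the compound as non-specific, limit read from the data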;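 further: p53-null SaOS-2 cells with luciferase driven by a doxycycline-inducible promoter; compound on cells about two nights before reading with doxycycline added after day one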
The depositor's hits bear a star; ? = inconclusive; . = not tested or not shown. Shown are actives, neighbours in structure and some others; about 3.8% of the full set was active somewhere.

SMILES	Bfl-1 A1 inh	Mdm2-MdmX inh	Beta cell apopt	NTR1 ag	Jurkat NFkB inh	697 NFkB inh	Mdm2-MdmX conf	FLuc counter
COCCn1c(N)c(N(Cc2ccccc2)C(=O)CSCC(=O)Nc2ccc(OC)cc2)c(=O)[nH]c1=O	0	-8	-4	-1	-2	20	.	.
CN(C(=O)COC(=O)c1ccc(S(=O)(=O)N2CCOCC2)cc1)c1ccccc1	0	11	-1	2	5	11	.	.
CC1CCN(CCCNC(=O)c2ccc3c(Cl)c4c(nc3c2)CCCC4)CC1	1	79*	7	7	-2	-17	68*	30
Cc1ccc(NC(=O)c2ccccc2NS(=O)(=O)c2ccc(Cl)s2)cc1S(=O)(=O)N1CCOCC1	0	66*	.	10	12	-30	45*	52*
O=C(NCC1CCN(Cc2ccccc2F)CC1)Nc1cccc(Br)c1	1	19	6	0	10	-10	.	.
O=C(CSc1nc2nn(-c3ccccc3)c(=O)c-2c2n1CCCCC2)Nc1ccc(F)c(F)c1	-1	55*	2	4	5	19	22	.
COc1ccccc1CCNC(=O)c1cc(COc2cccc(C(F)(F)F)c2)on1	0	-17	-8	2	7	2	.	.
Cc1ccc(C(=O)OCn2ncc(Cl)c(Cl)c2=O)cc1	0	90*	101*	1	14	1	100*	1
CCOC(=O)C1CCN(C(=O)CS(=O)(=O)Cc2nc(-c3ccccc3Cl)oc2C)CC1	1	27	-3	2	7	6	.	.
O=S(=O)(c1ccc(-c2cnc(C3CC3)o2)cc1)N1CCN(c2ccccc2)CC1	2	59*	8	4	21	-5	2	.
COc1cc2cc(-c3ccc(O)cc3O)nc(C)c2cc1OC	0	84*	7	9	-11	34	53*	53*
COCC(C)n1c(C)cc(C(=O)COC(=O)c2cc(=O)[nH]c3ccccc23)c1C (centres undefined)	-5	58*	3	-1	-7	-8	68*	97*
Cc1nc(Oc2ccccc2)c2ccccc2n1	-1	-1	-8	1	-14	-19	.	.
Cc1cc(S(=O)(=O)N2CCN(c3ccccn3)CC2)c(C)cc1Cl	1	-2	-2	4	14	10	.	.
CCOC(=O)N1CCC(NC(=O)c2cc3c(-c4ccccc4F)nn(C)c3s2)CC1	0	18	0	-1	-8	4	.	.
C=C(C)C(COc1c2occc2cc2ccc(=O)oc12)OC(C)(C)C(O)COc1c2occc2cc2ccc(=O)oc12 (centres undefined)	.	19	.	2	18	-4	.	.
CC1CCN(Cc2c(C(=O)N/N=C/c3cc(Cl)ccc3O)nnn2-c2nonc2N)CC1	1	79*	88*	-1	23	-36	84*	22
O=C(N/N=C/c1ccc(O)cc1)c1ccc(COc2cc(Cl)ccc2Cl)o1	0	61*	6	12	18	-41	24	.
COc1ccc2c(c1)c(C(=O)O)c(C)n2-c1ccc(Cl)cc1	-1	-25	-2	0	-4	11	.	.
CCN(CCCNC(=O)COc1cc(=O)n(CC)c2ccccc12)c1ccccc1	1	61*	-3	3	2	5	28	.
Cc1ccc(S(=O)(=O)Nc2cc(C(C(=O)OC(C)C)C(=O)C(F)(F)F)c(O)c3ccccc23)c(C)c1 (centres undefined)	0	19	40	8	3	-2	.	.
Fc1cccc(F)c1/C=C/c1ccc2ccccc2n1	-5	-174	6	0	-150	-142	.	.
CCCCSCCCNC(=O)CCCN1C(=O)c2ccccc2Sc2ncccc21	0	-13	5	0	17	1	.	.
O=C(CCN1C(=O)/C(=C\c2ccccc2F)SC1=S)N1CCCCC1	0	93*	-45	10	19	5	67*	105*
Cc1cccc(/C=C/C(=O)c2cc(Br)ccc(=O)c2O)c1	0	54*	38	2	7	-6	36	73*
SMILES	Bfl-1 A1 inh	Mdm2-MdmX inh	Beta cell apopt	NTR1 ag	Jurkat NFkB inh	697 NFkB inh	Mdm2-MdmX conf	FLuc counter
CC1(C)C[C@H]2C3=CCC4[C@@]5(C)CC[C@H](O)[C@](C)(CO)C5CC[C@@]4(C)[C@]3(C)CC[C@@]2(C)[C@H](O)[C@@H]1O (some centres undefined)	.	87*	.	0	-1	1	57*	60*
COc1ccc2[nH]c3c(c2c1)CCN1C(=O)C(CC(=O)NC(C)(C)C)C[C@H](C(=O)N2CCOCC2)[C@@]31CCC1CCCC1 (some centres undefined)	.	12	.	3	.	-2	.	.
COc1ccc([N+](=O)[O-])cc1NCc1ccccc1	0	70*	-21	-1	-24	-47	39	98*
CCn1c(SCC(=O)Nc2nc(-c3ccccc3)cs2)nc2c1c(=O)n(C)c(=O)n2C	0	64*	3	6	0	-21	8	.
COc1ccc(C(C(=O)NCCC(C)C)N(CCO)C(=O)c2snc(C(N)=O)c2N)cc1 (centres undefined)	-1	7	2	-2	-17	4	.	.
C=CCn1c(O)c(C2=c3ccccc3=NC2=O)sc1=Nc1ccc(O)cc1	0	78*	0	32	9	-11	1	.
Cc1ccccc1NC(=S)N/N=C/C(C)c1ccccc1 (centres undefined)	0	-1	-3	1	5	-6	.	.
COc1ccc(-c2cc(C)no2)cc1S(=O)(=O)Nc1cccc(C)c1	0	20	3	1	3	20	.	.
O=C(N/N=C1/CC2CCC1C2)c1cc2ccccc2cc1O (centres undefined)	0	52*	5	1	14	11	41*	83*
Cc1ccc(C)c(C(=O)CN2C(=O)c3ccccc3S2(=O)=O)c1	-1	68*	-5	1	-14	-48	60*	100*
CCN(CC)C(=O)c1[nH]cnc1C(=O)Nc1cccc(C)c1	1	14	-5	1	16	5	.	.
COc1cccc(/C=N/Nc2nccnc2Cl)c1O	.	48	.	0	-34	-108	.	.
CCOc1ccc2nc(Nc3nc(CSc4nnnn4-c4ccccc4)cc(=O)[nH]3)nc(C)c2c1	0	75*	-1	3	33	-11	16	.
O=C(Nc1ccc(F)cc1)c1nc(S(=O)(=O)Cc2ccccc2)ncc1Cl	0	96*	40	-2	21	-59	95*	52*
O=C(Nc1ccccc1Br)C1CC(=O)N(c2ccc3c4c(cccc24)CC3)C1 (centres undefined)	0	50*	-14	2	48	-5	57*	65*
